PubChem BioAssay AID602430 (NMMLSC, 2012)
The other results are listed elsewhere or left out. Calls of active or inactive are those of the source.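 The calls were made as follows: active = repeat-averaged ratio response below 75% of DMSO, the collection mean minus 3 SD; inactive = the rest.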

Target: ATP-binding cassette sub-family B member 6 (Homo sapiens) (UniProt Q9NP58)
Experiment: ABCB6 transporter inhibitors, confirmation, K562-ABCB6 cells, flow cytometry, cherry pick 1 (AID 602430);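 also: median porphyrin fluorescence at 575 nm with 488 nm excitation from mitochondria; lower ratio means less porphyrin signal so ABCB6 inhibition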
Details: K562-ABCB6 porphyrin accumulation, 1 h, at 10 µM, active compounds read low

Sequence of ATP-binding cassette sub-family B member 6 (Homo sapiens) (Q9NP58 whole entry, looked up): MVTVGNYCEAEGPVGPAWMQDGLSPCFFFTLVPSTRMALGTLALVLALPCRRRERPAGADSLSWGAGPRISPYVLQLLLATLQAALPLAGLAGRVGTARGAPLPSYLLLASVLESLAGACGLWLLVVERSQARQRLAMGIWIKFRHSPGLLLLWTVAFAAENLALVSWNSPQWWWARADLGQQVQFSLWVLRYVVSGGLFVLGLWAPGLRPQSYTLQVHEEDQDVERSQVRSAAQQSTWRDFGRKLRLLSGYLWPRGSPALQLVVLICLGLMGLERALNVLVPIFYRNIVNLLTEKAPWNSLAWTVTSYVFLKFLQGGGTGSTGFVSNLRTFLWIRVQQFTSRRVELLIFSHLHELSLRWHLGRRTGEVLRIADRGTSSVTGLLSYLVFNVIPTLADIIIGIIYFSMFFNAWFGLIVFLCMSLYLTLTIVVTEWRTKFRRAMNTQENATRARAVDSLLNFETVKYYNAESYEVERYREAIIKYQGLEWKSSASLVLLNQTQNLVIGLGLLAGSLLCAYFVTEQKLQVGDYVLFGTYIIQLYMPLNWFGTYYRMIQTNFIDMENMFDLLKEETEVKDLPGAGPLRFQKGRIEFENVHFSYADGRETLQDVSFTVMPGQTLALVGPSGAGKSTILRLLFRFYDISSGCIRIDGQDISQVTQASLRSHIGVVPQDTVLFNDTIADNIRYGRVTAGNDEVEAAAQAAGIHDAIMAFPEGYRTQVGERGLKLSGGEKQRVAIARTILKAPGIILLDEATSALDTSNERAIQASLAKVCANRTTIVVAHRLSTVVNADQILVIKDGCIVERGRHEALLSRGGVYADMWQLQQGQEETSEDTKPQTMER

| SMILES | ratio response (% of DMSO) |
| --- | --- |
| O=C(c1ccc(Cl)cc1)c1cnc(Nc2ccccc2)s1 | 102% (inactive) |
| CC(C(=O)Nc1ccc(F)c(F)c1F)N1CCCCCC1 (stereo unspecified) | 101% (inactive) |
| COc1ccc(CCNS(=O)(=O)c2ccc(F)cc2)cc1OC | 101% (inactive) |
| O=C(COc1ccc(-n2cnnn2)cc1)Nc1ccccc1Cl | 99% (inactive) |
| COc1cccc(N(CC(=O)N2CCc3ccccc3C2)S(C)(=O)=O)c1 | 100% (inactive) |
| Cc1cccc(CS(=O)(=O)c2ncc(Cl)c(C(=O)Nc3ccc(F)cc3)n2)c1 | 89% (inactive) |
| CCOC(=O)N1CCN(C(=O)CN(C2CCCCC2)S(C)(=O)=O)CC1 | 101% (inactive) |
| COc1ccc(CCNC2=C(Cl)C(=O)N(Cc3ccccc3)C2=O)cc1OC | 100% (inactive) |
| Cc1cccc(NC(=O)c2nc(S(=O)(=O)Cc3ccccc3)ncc2Cl)c1 | 90% (inactive) |
| COc1cc2[nH]c(=S)n(Cc3ccc(F)cc3)c(=O)c2cc1OC | 100% (inactive) |
| Cc1cccc(N2CCN(C(=O)CCS(=O)(=O)c3ccc4c(c3)NC(=O)C(C)S4)CC2)c1C (stereo unspecified) | 96% (inactive) |
| CCS(=O)(=O)N1CCC(N2CCN(c3ccccc3)CC2)CC1 | 103% (inactive) |
| O=C1CCCC2=C1C(c1cccs1)n1nc(SCc3ccccc3)nc1N2 (stereo unspecified) | 102% (inactive) |
| Cc1ccc(Cl)cc1N1CCN(C(=O)c2cccc3c(=O)c(C)c(-c4ccccc4)oc23)CC1 | 102% (inactive) |
| CCC(=O)N1CCCC1(C)C(=O)Nc1ccc2c(c1)CCN2C(C)=O (stereo unspecified) | 99% (inactive) |
| OCCC1CN(Cc2cnc(-c3ccccc3)s2)CCN1CCc1ccccc1 (stereo unspecified) | 102% (inactive) |
